PrPC surface inh: cell surface PrPC inhibition, primary TR-FRET screen. P04156. TR-FRET read-out. inhibition, % at 13.8 µM. 370,000 compounds, 0.43% hits; in the data active means inhibition above about 24%
PrP 5UTR inh: suppresses PrP 5' UTR mRNA reporter expression; cell-based PrP 5' UTR mRNA reporter, plate reader; inhibition, % (concentration not given with the values); 340,000 compounds, 0.35% hits; in the data active means inhibition above about 52%
CCHF vOTU inh-1: blocks the CCHF virus ovarian tumor domain protease | CCHFV vOTU protease, Pep-AMC fluorescence | inhibition, % at 11.5 µM | 370,000 compounds, 0.55% hits
SARS 3CLpro inh: SARS-CoV 3CLpro protease inhibition. AID 1706. inhibition, % at 6 µM. 290,000 compounds, 0.14% hits. P0C6X7. recombinant SARS-CoV 3CLpro, quenched FRET peptide cleavage; in the data active means inhibition above about 12%
CCHF vOTU inh-2: confirmation of CCHF virus vOTU protease inhibitors; shares compounds with CCHF vOTU inh-1; 1,900 compounds, 17% hits; inhibition, % at 11.5 µM; Recombinant CCHFV vOTU, Pep-AMC fluorescence; AID 686976
A number is an active result; n = inactive; x = not tested or not shown. Sampled rows, rich in hits. Any-hit rate of the full collection: about 1.3%. Unless noted, no stated cut-off is given here; in the data, active means inhibition above about 30%; inactive means the rest.

SMILES	PrPC surface inh	PrP 5UTR inh	CCHF vOTU inh-1	SARS 3CLpro inh	CCHF vOTU inh-2
O=S(=O)(c1ccc2nc(-c3ccco3)c(-c3ccco3)nc2c1)N1CCOCC1	n	n	73	n	40
CCCCn1c(NC(=O)c2ccco2)c(C(=O)OCC)c2nc3ccccc3nc21	n	n	55.4	n	n
O=C(N=C1SC2CS(=O)(=O)CC2N1c1ccc(Br)cc1Cl)C1CC1 (stereo unspecified)	n	n	33.8	n	n
CCOP(=O)(OCC)C(NC(=O)NS(=O)(=O)c1ccc(C)cc1)c1ccccc1 (stereo unspecified)	n	n	n	n	x
O=S(=O)(c1ccccc1C(F)(F)F)N1CCN(c2ncnc3sccc23)CC1	n	n	n	x	x
CCc1ccc([C@H]2C(C(=O)O)=C[C@@H](CC3CCCC3)N2S(=O)(=O)c2ccc(C)cc2)cc1	n	n	47.4	x	n
Cc1ccc2c(c1)c(=O)c1c3n2CCN(C(=O)CCl)C3CC1 (stereo unspecified)	n	n	51	n	n
O=C(NCCN1CCOCC1)c1ccc2c(c1)N(Cc1ccc(F)cc1)C(=O)CS2	n	n	n	n	x
Cc1ccc(S(=O)(=O)NCCCCCC(=O)NC(C)(C)CO)cc1	n	n	n	n	x
N#Cc1c(-c2ccccc2)nc(SCc2cccc(Cl)c2)[nH]c1=O	n	n	31.8	n	n
COc1cc(/C=C2\SC(=S)N(CC(=O)O)C2=O)ccc1OS(=O)(=O)c1ccc(C)cc1	n	n	53.7	x	n
COc1ccccc1/C=C/CN1CCN(Cc2ccc(C)o2)C(CCO)C1 (stereo unspecified)	n	n	n	n	x
CCCCC[C@@H]1C=C(C(=O)O)[C@H](c2ccc(C)cc2)N1S(=O)(=O)c1ccc(C)cc1	n	n	n	x	x
Cc1c(C(=O)N/N=C/c2ccc(-c3ccccc3[N+](=O)[O-])o2)sc(N)c1C#N	n	n	42	n	n
O=C(NCc1ccc(F)cc1)Nc1nnc([C@@H]2C[C@H](O)[C@@H](CO)O2)s1	n	x	34	x	n
CCOCCCNC(=O)CCC(=O)NNc1nc2ccccc2c2nc(-c3ccccc3)nn12	n	n	n	n	x
O=C1c2ccccc2C(=O)N1CCSc1n[nH]c(=S)s1	n	n	n	n	x
COc1ccc(OCc2cc(C(=O)NC3CCOCC3)no2)c2ccccc12	n	n	61.4	n	n
CC(=NNC(=S)Nc1cccc(Cl)c1)c1ccccn1	n	n	30	x	n
O=C(NC(=S)Nc1cccnc1)c1cccc(Br)c1	n	n	n	n	x
CCN(CC)C(=O)c1ccc(/C=C/c2c[nH]c3ccccc23)[n+](C)c1	n	n	n	n	x
CC1=NN(c2ccccc2)C(=O)C1C=Nc1ccc(N(C)C)cc1 (stereo unspecified)	n	n	30.2	n	n
CCCCCn1c(NC(=O)c2ccco2)c(S(=O)(=O)c2ccc(C)cc2)c2nc3ccccc3nc21	n	n	70.8	n	n
Cc1ccc(CN(CC(=O)NCCc2ccccc2)C(=O)c2csnn2)cc1	n	n	n	n	x
CCc1ccc([C@@H]2CC(=O)[C@@H]3CN(S(=O)(=O)c4ccc(Cl)cc4)[C@H](c4ccc(C)cc4)C[C@@H]3N2S(=O)(=O)c2ccc(C)cc2)cc1	n	x	34.6	x	n
SMILES	PrPC surface inh	PrP 5UTR inh	CCHF vOTU inh-1	SARS 3CLpro inh	CCHF vOTU inh-2
C=CC[C@@H](CC(=O)N[C@@H](CO)Cc1ccccc1)C(=O)N[C@H](COC(=O)[C@@H](CC=C)CC(=O)OC(C)(C)C)Cc1ccccc1	n	n	39.4	x	n
CCc1ccc2[nH]c(=O)c(CN(Cc3ccco3)C(=S)NCC3CCCO3)cc2c1 (stereo unspecified)	n	n	n	n	x
COc1ccc(C2NC(=O)NC(C)=C2C(=O)OC2CCCCC2)cc1 (stereo unspecified)	n	x	42	x	n
O=C(O)CSCC(=O)Nc1cc(C(F)(F)F)ccc1Cl	n	n	n	n	x
N#Cc1cccc(C(c2nnnn2C2CCCC2)N2CCC(Cc3ccccc3)CC2)c1 (stereo unspecified)	n	n	n	n	x
CCCN1C(=O)c2[nH]nc(-c3ccccc3)c2C1c1ccc(F)cc1 (stereo unspecified)	n	x	n	x	x
CN(C)C=Nc1c(C(=O)c2ccccc2)sc2nccc(N(C)C)c12	n	n	30	n	n
Cc1ccc(Cc2c(-c3ccco3)nc3ccc(C)cn23)cc1	n	x	n	x	x
CC(=O)OCC(=O)Nc1c(C)cccc1C	n	n	n	n	x
CNC(=O)N(O)C1N(/N=C/c2ccc(N(C)C)cc2)C(=S)SC1(C)C (stereo unspecified)	n	n	n	n	x
COc1ccc(-c2nc3ccc(C)cn3c2Cc2cccc(F)c2)cc1OC	n	x	n	x	x
CCCCn1c(NC(=O)c2ccc(Br)o2)c(S(=O)(=O)c2ccccc2)c2nc3ccccc3nc21	n	n	60.5	n	n
CCN(C[C@H]1N[C@@](CC)(C(=O)OC)[C@H]2C(=O)N(Cc3ccccc3)C(=O)[C@@H]12)S(=O)(=O)c1ccc(OC)cc1	n	n	32.9	x	n
Cc1ccc(C(=O)NCC(=O)Nc2ccccc2C)o1	n	x	n	x	x
O=C(c1ccc2nc(-c3ccco3)c(-c3ccco3)nc2c1)N1CCN(c2ccccc2)CC1	n	n	48	n	n
Cc1cc2cc(CN(Cc3ccco3)C(=S)NCC3CCCO3)c(=O)[nH]c2cc1C (stereo unspecified)	n	n	31	n	n
Cc1nc2c(OCc3ccc(C(F)(F)F)cc3)cccn2c1N(C)C(=O)CCC1CCCC1	n	x	33	x	n
CCC(=O)NCCn1c(C)cc2ccccc21	x	n	x	n	x
O=[N+]([O-])c1cc(S(=O)(=O)c2ccc(O)c([N+](=O)[O-])c2)ccc1O	n	n	43	n	n
NC(Cc1ccc(F)cc1)c1csc(Nc2ccccn2)n1 (stereo unspecified)	n	x	n	x	x
CCCc1nc2ccccc2c(=O)n1-c1c(C)n(C)n(-c2ccccc2)c1=O	n	n	n	n	x
CCOC(=O)c1sc2nccc(N(C)C)c2c1N=CN(C)C	n	n	n	n	x
O=C1NC(=O)N(Cc2ccc(F)cc2)C(=O)/C1=C\c1ccc([N+](=O)[O-])s1	n	n	31.8	n	n
CCN(c1ccc(OC)cc1)S(=O)(=O)c1cc(-c2cc(C)no2)ccc1OC	n	n	31.2	n	n
O=C(CN1CCN(c2cccc(Cl)c2)CC1)NC1CCCc2ccccc21 (stereo unspecified)	n	n	n	n	x
SMILES	PrPC surface inh	PrP 5UTR inh	CCHF vOTU inh-1	SARS 3CLpro inh	CCHF vOTU inh-2
COc1cc(/C=C2/SC(=S)N(CC(=O)O)C2=O)ccc1OC(=O)c1cccs1	n	n	n	n	x
C=CC[C@@H](CC(=O)N(CCO)Cc1ccccc1)C(=O)N[C@@H](COC(=O)[C@@H](CC=C)CC(=O)OC(C)(C)C)Cc1c[nH]c2ccccc12	n	n	39.9	x	n
COc1ccc(C(=O)C2CCCN(C(=O)c3cccc(N4CCCC4=O)c3)C2)cc1OC (stereo unspecified)	n	n	34.6	n	n
CCCc1c(C(=O)Nc2ccc(N3CCOCC3)cc2)cnn1-c1ccccc1	n	n	n	n	x
CC1(C)CC(=O)C=C(Nc2ccc(Br)cn2)C1	n	n	31	n	n
C=CCC[C@H](Cc1ccc(F)cc1)C(=O)OC[C@@H](Cc1c[nH]c2ccccc12)NC(=O)[C@H](CC=C)CC(=O)N(CCO)Cc1ccccc1	n	n	35.0	x	n
COc1cccc(-c2cc(NC=O)c3ncc(-c4cccc(C(=O)N(C)C)c4)n3c2)c1	n	x	31	x	n
C#CC1(NC(=O)NC(C)(C)C)CCCCC1	n	n	n	n	x
CC1=NN(c2ccccc2)C(=O)C1N=Nc1ccc(C)cc1 (stereo unspecified)	x	x	x	n	x
